# Records with an inconclusive call do not appear. Entries that show only a call come without a potency. Calls of active or inactive are those of the source. The call rests on the fitted dose curve; in most records, active means well fitted cell-killing curve with a large enough effect; inconclusive means small, poorly fitted or top-dose-only effect; inactive means flat fitted curve, though single readings scatter.
# Assay: Cellular viability qHTS for adrenocortical cancer (ACC) cell line NCI-H295R (AID 1963990); further: nearly all actives have a fitted effect of over 60% in size
# Details: CellTiter-Glo ATP luminescence, 48 h; series mostly up to 46.1 µM
# In short: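 Readout: CellTiter-Glo luminescence, 20 min RT. Exposure: 48 h, 37C/5% CO2. Cells: NCI-H295R, ITS-DMEM serum-free. Range: up to 46 uM. Analysis: 4PL fit, IC50 plus efficacy.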
# Potency means the concentration at half of the fitted maximal effect.
row,SMILES,Potency
1,CCn1c(=O)c2c(nc(/C=C/c3ccc(OC)c(OC)c3)n2C)n(CC)c1=O,inactive
2,CN1C(=O)[C@@H](NC(=O)c2cc(Cc3ccccc3)on2)COc2ccccc21,inactive
3,O=C1CC[C@H](N2Cc3c(OCc4ccc(CN5CCOCC5)cc4)cccc3C2=O)C(=O)N1,inactive
4,CC(C)=CCOc1ccc(/C=C/C(=O)c2ccc(OCC=C(C)C)cc2OCC(=O)O)cc1,9.2 µM (active)
5,c1ccc(OCc2ccc(CCCN3CCOCC3)cc2)cc1,inactive
6,C/C=C(/C(=C/C)c1ccc(OC(C)=O)cc1)c1ccc(OC(C)=O)cc1,23.1 µM (active)
7,CCN(CC)CCCN(c1ccccc1)C1Cc2ccccc2C1,25.9 µM (active)
8,Cc1cc(O)c2ccccc2c1O,20.6 µM (active)
9,O=C(Nc1ccccc1)OCC(CN1CCCCC1)OC(=O)Nc1ccccc1 (stereo unspecified),23.1 µM (active)
10,NC(=O)n1c(O)c(C(=O)c2cccs2)c2cc(Cl)ccc21,9.2 µM (active)
11,NC1=NCC2c3ccccc3Cc3ccccc3N12 (stereo unspecified),inactive
12,COc1ccc2c(c1)C(=O)N(CCc1ccc(S(=O)(=O)NC(=O)NC3CCCCC3)cc1)C(=O)C2(C)C,inactive
13,CCc1cccc(N(C)C(N)=Nc2cccc3ccccc23)c1,20.6 µM (active)
14,CCOC(=O)C1=C(C)NC(C)=C(C(=O)OC)C1c1cccc([N+](=O)[O-])c1 (stereo unspecified),16.4 µM (active)
15,CCOC(=O)c1c(N)sc2c1CCN(Cc1ccccc1)C2,inactive
16,C=CCN(/C=C1\C(=O)O[C@@H](COC)[C@]2(C)C1=C(O)C(=O)C1=C2[C@@H](OC(C)=O)C[C@]2(C)C(=O)CC[C@H]12)CC=C,28.2 µM (active)
17,CCCCCCOc1ccccc1C(N)=O,inactive
18,CCC(=O)OCC(=O)C1(OC(=O)CC)C(C)CC2C3CCC4=CC(=O)C=CC4(C)C3(F)C(O)CC21C (stereo unspecified),4.47 µM (active)
19,CCCCN(CCCC)C(C(N)=O)c1ccc(OC)cc1 (stereo unspecified),inactive
20,OCCN1CCN(CCCN2c3ccccc3C=Cc3ccccc32)CC1,inactive
21,CC#CC(=O)N1CCC[C@H]1c1nc(-c2ccc(C(=O)Nc3ccccn3)cc2)c2c(N)nccn12,inactive
22,Cc1c(Cl)cccc1S(=O)(=O)Nc1nc(CCN2CCOCC2=O)cs1,inactive
23,COc1ccc(-n2nc(CCC(=O)N(C)O)cc2-c2ccc(Cl)cc2)cc1,16.4 µM (active)
24,Cn1cc(/C=C2\C(=O)Nc3cccnc32)c2ccccc21,inactive
25,Cc1c2oc3c(C)ccc(C(=O)N[C@@H]4C(=O)N[C@H](C(C)C)C(=O)N5CCC[C@H]5C(=O)N(C)CC(=O)N(C)[C@@H](C(C)C)C(=O)O[C@@H]4C)c3nc-2c(C(=O)N[C@@H]2C(=O)N[C@H](C(C)C)C(=O)N3CCC[C@H]3C(=O)N(C)CC(=O)N(C)[C@@H](C(C)C)C(=O)O[C@@H]2C)c(N)c1=O,0.0517 µM (active)
26,C[C@H]1[C@H](C)CC[C@]2(C(=O)O)CC[C@]3(C)C(=CC[C@@H]4[C@@]5(C)C[C@@H](O)[C@H](O)[C@@](C)(CO)[C@@H]5CC[C@]43C)[C@H]12,inactive
